The entries come from a sample that favours hits as a whole.
Dicer processing – human Dicer pre-microRNA cleavage inhibition. cat-ELCCA pre-miR-21 Dicer processing, chemiluminescence; hits give high values. z-score at 25 µM. 47,000 compounds, 6% hits. AID 1347074; in the data active means z-score above about 3, passing the limit was not always enough;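 further: plate controls were vehicle for no effect and no enzyme for full effect; higher signal means more uncleaved substrate so more Dicer inhibition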
Active calls of the source: *.

SMILES	Dicer processing
FC(F)(F)c1ccc(C2=NCCO2)cc1	4.8*
O=C1Nc2ccc(S(=O)(=O)Nc3ccccc3O)c3cccc1c23	8*
CCOC(CC(=O)NNC(=S)NC)OCC	0.17
COc1ccc(NC(=O)Nc2cccc(Cl)c2Cl)c(OC)n1	-0.73
Nc1c(-c2ccc3ccccc3n2)c2ccc([N+](=O)[O-])cc2c(=O)n1Cc1ccccc1	-1.1
CC12C=CC(O1)C1C(=O)N(c3ccc(C(=O)O)cc3)C(=O)C12 (stereo not given)	-0.17
CCc1ccc(C2Nc3cccc4cccc(c34)N2)cc1	0.54
Cc1nc(N=CNO)ccc1Br	-0.8
O=C1NCCCC1C(=O)N1CCN(C(=O)c2ccco2)CC1 (stereo not given)	-1.3
CCN1C(=O)C2(/C(=C(/O)c3ccc(C)c(F)c3)C(=O)C(=O)N2CCCN(C)C)c2ccccc21 (stereo not given)	2.6
Cn1cnnc1S/C=C/C(=O)c1ccc(F)cc1	-1.1
O=[N+]([O-])c1cccnc1Sc1ssc(=S)c1-c1ccccc1	-0.86
COc1cc(NC(=S)Nc2cc(C(F)(F)F)cc(C(F)(F)F)c2)c2ncccc2c1	-4
COc1cccc(N2Cc3ccccc3C2)c1	0.48
CCOc1cccc(C2c3c(oc4ccccc4c3=O)C(=O)N2c2nnc(C(C)C)s2)c1 (stereo not given)	-0.53
CCOC(=O)N/N=C(\C)c1ccc(F)cc1F	-0.07
OC(CN1CCCCCC1)Cn1c2ccccc2c2ccccc21 (stereo not given)	-0.68
CCOC(=O)c1noc(C)c1C(=O)CSc1nc(C)c(C)c(C)c1C#N	0.79
O=C(O)c1cc2cc(Cc3cccnc3)ccc2o1	3.6*
Nc1nc(-c2csc3ccccc23)cs1	3.3*
O=C(O)/C=C/c1ccc(O)c(O)c1	0.75
COc1ccc(/C=C2\N=C(c3ccccc3)OC2=O)c(OC)c1	-1.5
COc1cc2nc3c4ccccc4n(C(C)C)c3nc2cc1OC	3.4*
Cc1cc(Cl)ccc1Nc1nnc(-c2ccccc2Cl)s1	-1.5
Cc1cc(=O)[nH]c(SCC(=O)c2ccc(F)cc2)n1	1.7
SMILES	Dicer processing
CCCOc1ccc(C2Nc3ccc4ncccc4c3C3=C2C(=O)CCC3)cc1 (stereo not given)	0.05
Cc1ccccc1-c1nc(NC(=O)CSc2ncnc3sc(C)c(C)c23)ns1	3*
Clc1cccc(Sc2ccc(-c3ccccn3)s2)c1	-0.72
CCOC(=O)/C(C)=N/Nc1ccc(F)cc1	0.97
CCc1sc(NC2=NS(=O)(=O)c3ccccc32)nc1-c1ccccc1	-0.27
Cc1nc2ccc(Cc3ccc4nc(C)[nH]c4c3)cc2[nH]1	5*
Cn1c(=O)c2c(c3ccccc31)OC(=O)CC2c1ccco1 (stereo not given)	-1
COc1cccc(C2Oc3ccccc3C3CC(c4cc(OC)ccc4O)=NN32)c1 (stereo not given)	0.91
N#Cc1ccc(CSC(N)=Nc2ccccc2)cc1	-0.99
CCCCN(C)CC(O)Cn1c2ccc(Cl)cc2c2cc(Cl)ccc21 (stereo not given)	-1.6
c1ccc(-c2noc(CSc3nnc(-c4cccs4)n3-c3ccccc3)n2)cc1	3.6*
Cn1c(=O)c2c(nc(NCCCn3ccnc3)n2Cc2cccc3ccccc23)n(C)c1=O	-0.49
C=CCc1cccc(C2N(C)c3ccccc3N2C)c1O	-3.1
Oc1ccccc1Nc1nc(NCc2ccco2)c2ccccc2n1	3.1*
CSc1nc2cc(C3CC3)nn2c(N)c1S(=O)(=O)c1ccc(Cl)cc1	1
Nc1cc(=O)n(Cc2ccccc2F)c(=O)n1-c1ccccc1C(F)(F)F	-0.93
Cc1cc(Sc2ccc([N+](=O)[O-])cn2)c(Cl)cc1Cl	-0.48
Clc1ccc(N=Cc2c(-c3ccccc3)nc3n2CCS3)cc1	3.9*
Cc1cc(O)ccc1Nc1nc(-c2ccccn2)cs1	5.4*
CN(C)/C=C1\SCc2ccccc2C1=O	-1.5
CC(C)(C)C(=O)Nc1nnc(-c2ccc(Br)cc2)s1	1.3
CCc1ccc2[nH]c(C)c(CN3CCCC3)c(=O)c2c1	1.1
CCOC(=O)CC1=Nc2ccccc2NC(=O)C1	0.09
CCCn1c(NCc2cc(Cl)ccc2O)nc2ccccc21	1.7
Cc1ccc2c(Cl)c(C(=O)Nc3nc(C)c(C)s3)sc2c1	3.6*
SMILES	Dicer processing
COCCOC(=O)C1=C(C)NC2=C(C(=O)CCC2)C1c1ccc(C)s1 (stereo not given)	1
S=c1[nH]nc(-c2cccnc2)n1-c1cccc(Cl)c1	0.11
CCCCCC(=O)Oc1ccc(N2C(=O)C3CCCCC3C2=O)cc1 (stereo not given)	-0.68
O=C1CCN=C(Nc2ccc(F)c(Cl)c2)S1	-1
COC(=O)Cn1nnc(N2CCOCC2)n1	0.53
CC(C)C12CN3CC(C(C)C)(CN(C1)C3c1cc(Br)ccc1O)C2=O (stereo not given)	0.49
N#Cc1nc(-c2ccc(F)cc2)oc1N1CCOCC1	-0.48
Cc1nc2ccccc2n1-c1ccccc1	-1.5
Fc1cc(Cl)ccc1CSc1nc2ncccc2[nH]1	-0.21
CCOC(=O)CSC1=C(C#N)C(c2cc(OC)ccc2OC)CC(=O)N1 (stereo not given)	0.79
O/N=C1\CCCc2[nH]c3ccccc3c21	5.1*
CC(C)(C)Nc1nc(Oc2ccc(=O)n(-c3ccccc3)n2)nc(N2CCOCC2)n1	-0.55
CCCCSc1nnc2c(n1)OC(C)=Nc1ccc(Br)cc1-2	1.3
O=S(=O)(c1cc(C(F)(F)F)cc(C(F)(F)F)c1)N1CCc2c([nH]c3ccccc23)C1C(F)(F)F (stereo not given)	3.5*
Cn1c(=O)c2c(c3ccccc31)OC(=O)CC2c1ccc(Cl)cc1 (stereo not given)	1.1
CCN(CC)c1ccc(Nc2nc(-c3c(C)nc4ncccn34)cs2)cc1	4.1*
C/C(=N\OC(=O)Nc1c(-c2c(Cl)cccc2Cl)noc1C)C(C)(C)C	0.53
COc1cc(OC)c(C2Nc3cccc4cccc(c34)N2)c(OC)c1	1.8
CC(C)(C)NC(=O)c1cc2nc(-c3ccc(Br)cc3)cc(C(F)(F)F)n2n1	-1.2
COc1ccc(NS(=O)(=O)c2ccc3c4c(cccc24)C(=O)N3)cc1	0.18
CCOc1ccc(C(Nc2ccccn2)c2c(O)ccc3ncccc23)cc1 (stereo not given)	0.64
Cc1cc2nnc(C(=O)NN)c(C)n2n1	-3.8
CCC(Sc1ccccn1)C(=O)Nc1ccc(Cl)cn1 (stereo not given)	2.2
N=C(N)SCc1cc2ccccc2o1	3.2*
COc1ccc(NC(=O)c2cnn3c2NC(c2ccco2)CC3C(F)(F)F)c(OC)c1 (stereo not given)	3
SMILES	Dicer processing
Cn1ccnc1SCC(=O)Nc1nc(-c2ccc(Cl)cc2)cs1	0.23
Nc1ccc(-c2nc3c(ccc4ccccc43)[nH]2)cc1	23*
Cc1cc(=O)oc2c3c4c(cc12)CCCN4CCC3	-0.04
CCOc1ccc2nc(SCCN3CCCCC3)[nH]c2c1	-0.56
O=C(Nc1cnc2sccn2c1=O)c1ccc(F)cc1	-0.13
COc1cccc(-c2cc3c(c(N)c2C#N)c(=O)oc2ccccc23)c1	-0.17
c1ccc(-c2nsc(N3CCCC3)n2)cc1	3*
Cc1ccc(NC(=O)/C=C/C(=O)Nc2ccc(C)c(Cl)c2)cc1Cl	0.84
CC(C)OC(=O)C1C(=O)CC(C)(O)C(C(=O)OC(C)C)C1c1cccc(F)c1 (stereo not given)	1.2
COc1ccc(C2Oc3ccccc3C3CC(c4cc(OC)ccc4O)=NN32)c(OC)c1 (stereo not given)	2.3
C#CCSc1nnc2[nH]c(=O)cc(N)n12	2.7

Screening results as filed in PubChem.
